Test system: Vero E6 infected with SARS-CoV-2
Assay: inhibition of SARS-CoV-2 cytopathic effect; higher = more antiviral protection, active = above 15
Conditions: 48 h

Measured: inhibition of SARS-CoV-2 cytopathic effect

CCc1cccc(CC)c1NC(=O)c1nn(C)c2c1CCc1cnc(Nc3ccc(C(=O)NC4CCN(C)CC4)cc3OC(F)(F)F)nc1-2
inactive: 1 nM 1.19% | 8.33 nM 3.71% | 100 nM 1.53% | 833.33 nM 0.13% | 10000 nM 5.39%

Cc1cc(Nc2nc(N[C@@H](C)c3ccc(F)cc3)c(C#N)cc2F)n[nH]1
inactive: 1 nM 0.59% | 8.33 nM 0.82% | 100 nM -1.14% | 833.33 nM -3.33% | 10000 nM -13%

CCC(c1ccccc1)c1c(O)c2ccccc2oc1=O (stereo not given) [phenprocoumon]
inactive: 1 nM -0.55% | 8.33 nM 0.6% | 100 nM 1.1% | 833.33 nM -0.13% | 10000 nM -0.87%

CCN1C(=O)CNc2ncc(-c3ccc(-c4nc[nH]n4)nc3C)nc21
inactive: 1 nM 2.11% | 8.33 nM 2.76% | 100 nM 2.06% | 833.33 nM 2.77% | 10000 nM -4.67%

CN1C(=O)C(Cc2c[nH]c3ccccc23)NC1=S (stereo not given) [necrostatin-1]
inactive: 1 nM 1.27% | 8.33 nM -1.34% | 100 nM 2.85% | 833.33 nM 1.03% | 10000 nM 1.43%

CCCc1c(OCCCCc2nnn[nH]2)ccc(C(C)=O)c1O [tomelukast]
inactive: 1 nM -8.82% | 8.33 nM -9.23% | 100 nM -10% | 833.33 nM -8.13% | 10000 nM -6.02%

N[C@@H](Cc1ccc(O)cc1)C(=O)NCC(=O)NCC(=O)O
inactive: 1 nM 1.38% | 8.33 nM 0.88% | 100 nM 1.16% | 833.33 nM 1.07% | 10000 nM 0.4%

Cc1cn2c(N)c(Cl)cc(C(=O)NCC3CCN(CC(C)C)CC3)c2n1
inactive: 1 nM 2.35% | 8.33 nM 1.24% | 100 nM 2.96% | 833.33 nM 3.33% | 10000 nM 0.75%

CC(C)[C@H]1CC[C@H](C(=O)N[C@H](Cc2ccccc2)C(=O)O)CC1 [nateglinide]
inactive: 1 nM 0.56% | 8.33 nM 2.28% | 100 nM 0.38% | 833.33 nM 1.09% | 10000 nM 1.33%

CCCCC(CC)CNC(=N)NC(=N)NCCCCCCNC(=N)NC(=N)NCC(CC)CCCC (stereo not given) [alexidine]
inactive: 1 nM -2.11% | 8.33 nM 4.36% | 100 nM 2.23% | 833.33 nM -6.06% | 10000 nM -18.2%

Oc1cc2c(cc1O)[C@H](Cc1cccc3ccccc13)NCC2
inactive: 1 nM 1.2% | 8.33 nM -0.02% | 100 nM -0.84% | 833.33 nM -0.78% | 10000 nM -2.59%

Cn1cc(C[C@@H](N)C(=O)O)c2ccccc21 [indoximod]
inactive: 1 nM -3.51% | 8.33 nM -2.58% | 100 nM -2.33% | 833.33 nM -1.85% | 10000 nM -1.3%

Cc1nc2ccc(Oc3ccc(F)cc3)cc2c(=O)n1C[C@H]1CCCN(C(C)C)C1
inactive: 1 nM 0.11% | 8.33 nM 0.49% | 100 nM 1.67% | 833.33 nM 0.07% | 10000 nM -5.71%

CC(C)N(CCCNC(=O)Nc1ccc(C(C)(C)C)cc1)C[C@H]1O[C@@H](n2ccc3c(N)ncnc32)[C@H](O)[C@@H]1O
inactive: 1 nM 4.48% | 8.33 nM 2.04% | 100 nM 4.36% | 833.33 nM -0.49% | 10000 nM 0.43%

O=C(O)CSc1nnc(Br)n1-c1ccc(C2CC2)c2ccccc12 [lesinurad]
inactive: 1 nM -0.42% | 8.33 nM -0.65% | 100 nM 2.45% | 833.33 nM 0.63% | 10000 nM -2.06%

N[C@@H](CS(=O)O)C(=O)O [L-cysteinesulfinic-acid]
inactive: 1 nM 0.48% | 8.33 nM 0.74% | 100 nM 1.16% | 833.33 nM -1.19% | 10000 nM 2.03%

O=C(NCCS(=O)(=O)c1ccc(C(F)(F)F)cn1)c1ccc(Cl)cc1
inactive: 1 nM 4.56% | 8.33 nM -1.99% | 100 nM 5.99% | 833.33 nM 1.04% | 10000 nM 1.56%

O=C(N[C@H](CO)[C@H](O)c1ccc([N+](=O)[O-])cc1)C(Cl)Cl [chloramphenicol]
inactive: 1 nM 0.28% | 8.33 nM -0.6% | 100 nM -1.23% | 833.33 nM 0.21% | 10000 nM -3.04%

O=C(CCCN1CCC(n2c(=O)[nH]c3ccccc32)CC1)c1ccc(F)cc1 [benperidol]
inactive: 1 nM 0.17% | 8.33 nM -0.44% | 100 nM -0.77% | 833.33 nM 2.15% | 10000 nM -4.28%

Source: the supplement of paper PMC13380429
